Source: PubChem BioAssay (Tox21)
Records with an inconclusive call do not appear. Unmarked numbers belong to inactive results. Activity calls are given as the source filed them. Calls come from the whole dose curve; as a rule, active = well fitted activation curve with a large enough effect; inconclusive = small, poorly fitted or top-dose-only effect; inactive = flat fitted curve, though single readings scatter. Positions of bridges follow the written chain, without caps; N, C: chain ends. Non-standard residues stand in square brackets, D forms with d. Residues, ends and D or L forms follow the SMILES beside them. *: point of attachment. X1 = CC[C@@H](C)[C@@H](N)C1=N[C@H](C(=O)*)CS1; d(aIle) = CC[C@H](C)[C@@H](N)C(=O)O; dOrn = NCCC[C@@H](N)C(=O)O
% is set by controls: 0 for no effect and ±100 for the full control effect.

Experiment: qHTS assay to identify small molecule phospholipidosis (PLD) inducers (AID 1259344)
Details: HepG2 phospholipidosis, LipidTOX Red imaging, 24 h; series mostly up to 38.3 µM; PLD induction: at the top concentration
Outline: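 Cells (HepG2, 900 per well) attach for 4 h, receive LipidTOX Red and compound together, incubate 24 h at 37 C, are fixed 30 min with paraformaldehyde/Hoechst, then imaged at one site per well.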
For `CC(C)CCC[C@@H](C)[C@H]1CC[C@H]2[C@@H]3CC=C4C[C@@H](O)CC[C@]4(C)[C@H]3CC[C@]12C`, the “PLD induction” value was -1.5%.
With `Cc1cc(C(=O)NCCc2ccc(S(=O)(=O)NC(=O)NN3CCCCCC3)cc2)no1` the “PLD induction” value was -0.0169%.
In the case of `C/C=C/C1=C(C(=O)O)N2C(=O)[C@@H](NC(=O)[C@H](N)c3ccc(O)cc3)[C@H]2SC1`, the “PLD induction” value is reported as -0.389%.
For `N#Cc1c(N(CC(=O)O)CC(=O)O)sc(C(=O)O)c1CC(=O)O`, the “PLD induction” value was -0.335%.
With `O=C1[O][Bi][O]c2ccccc21` the “PLD induction” value was -0.561%.
For `CC(C)COC(=O)OCN1C(=O)CN(CCN2CC(=O)N(COC(=O)OCC(C)C)C(=O)C2)CC1=O`, the “PLD induction” value was -0.0088%.
In the case of `C=CC[N+]1([C@H]2C[C@H]3[C@@H]4CC[C@H]5C[C@H](O)[C@@H](N6CCOCC6)C[C@]5(C)[C@H]4CC[C@]3(C)[C@H]2OC(C)=O)CCCC1`, the “PLD induction” value is reported as -0.221%.
In the case of `COc1cc(NS(C)(=O)=O)ccc1Nc1c2ccccc2nc2ccccc12`, the “PLD induction” value is reported as 11.3%.
For `CCCCCCCC[N+](C)(C)CCCCCCCC`, the Potency was “inactive”.
In the case of `CN[C@H](CC(C)C)C(=O)N[C@H]1C(=O)N[C@@H](CC(N)=O)C(=O)N[C@H]2C(=O)N[C@H]3C(=O)N[C@H](C(=O)N[C@@H](C(=O)O)c4cc(O)cc(O)c4-c4cc3ccc4O)[C@H](O)c3ccc(c(Cl)c3)Oc3cc2cc(c3O[C@@H]2O[C@H](CO)[C@@H](O)[C@H](O)[C@H]2O[C@H]2C[C@](C)(N)C(O)[C@H](C)O2)Oc2ccc(cc2Cl)[C@H]1O` (some centres undefined), the Potency is reported as “inactive”.
For `CC(=O)Oc1cc(C(F)(F)F)ccc1C(=O)O`, the “PLD induction” value was -0.104% [at 15.5 µM].
For `COc1cc2c(cc1O)CCN[C@]21CS[C@@H]2c3c(OC(C)=O)c(C)c4c(c3[C@H](COC1=O)N1[C@@H]2[C@H]2c3c(cc(C)c(OC)c3O)C[C@@H]([C@@H]1O)N2C)OCO4`, the Potency was “inactive”.
In the case of `COC(=O)C[C@](O)(CCCC(C)(C)O)C(=O)O[C@@H]1C(OC)=CC23CCCN2CCc2cc4c(cc2[C@H]13)OCO4` (some centres undefined), the Potency is reported as “inactive”.
With `CC(C)Cc1ccc([C@H](C)C(=O)O)cc1` the “PLD induction” value was -6.28%.
For `OCCCNc1ccccc1`, the “PLD induction” value was -0.547%.
For `COC(=O)C(CN)c1c[nH]c2ccc(OC)cc12` (centres undefined), the “PLD induction” value was -0.964%.
In the case of `COc1ccc([C@@H]2CC(=O)c3c(O)cc(O[C@@H]4O[C@H](CO[C@@H]5O[C@@H](C)[C@H](O)[C@@H](O)[C@H]5O)[C@@H](O)[C@H](O)[C@H]4O)cc3O2)cc1O`, the “PLD induction” value is reported as -0.0576% [at 15.5 µM].
With `NC(=O)C1c2ccccc2CCc2ccccc21` the “PLD induction” value was -0.486%.
With `N[C@@H](Cc1cnc[nH]1)C(=O)O` the “PLD induction” value was -0.695%.
With `CC[C@@]1([C@@H]2O[C@@H]([C@H]3O[C@@](O)(CO)[C@H](C)C[C@@H]3C)C[C@@H]2C)CC[C@H]([C@]2(C)CC[C@]3(C[C@H](O)[C@@H](C)[C@@H]([C@@H](C)[C@@H](OC)[C@H](C)C(=O)O)O3)O2)O1` (stereo in doubt) the Potency was “inactive”.
In the case of `C(=C\c1ccncc1)/c1ccccc1`, the Potency is reported as “inactive”.
In the case of `NC(N)=NCCCCN=C(N)N`, the “PLD induction” value is reported as -6.42%.
For `O=C(O)c1ccc(NC2OC[C@@H](O)[C@H](O)[C@H]2O)cc1` (some centres undefined), the “PLD induction” value was -0.158%.
For `C[S+](CC[C@H](N)C(=O)O)C[C@H]1O[C@@H](n2cnc3c(N)ncnc32)[C@H](O)[C@@H]1O` (some centres undefined), the Potency was “inactive”.
For `CC(C)CCC[C@@H](C)[C@H]1CC[C@H]2[C@@H]3CC[C@@H]4C[C@H](O)CC[C@]4(C)[C@H]3CC[C@]12C`, the “PLD induction” value was 0.594%.
With `CC[C@@H](C)[C@@H](N)C1=N[C@H](C(=O)N[C@@H](CC(C)C)C(=O)N[C@@H](CCC(=O)O)C(=O)N[C@@H](C(=O)N[C@@H]2CCCCNC(=O)[C@@H](CC(N)=O)NC(=O)[C@@H](CC(=O)O)NC(=O)[C@@H](Cc3cnc[nH]3)NC(=O)[C@@H](Cc3ccccc3)NC(=O)[C@@H]([C@H](C)CC)NC(=O)[C@@H](CCCN)NC2=O)[C@@H](C)CC)CS1` (X1-LE[d(aIle)][dK][dOrn][dI][dF][dH][dD][dN]; lactam 4-C) the Potency was “inactive”.
With `O=C1c2c(O)cccc2[C@H]([C@@H]2O[C@H](CO)[C@@H](O)[C@H](O)[C@H]2O)c2cc(CO)cc(O)c21` the Potency was “inactive”.
In the case of `Cc1ccc(C(C)(C)c2ccc(C)cc2)cc1`, the “PLD induction” value is reported as -0.975%.
In the case of `NC(=O)[C@@H]1C[C@]2(NC(=O)NC2=O)c2cc(F)ccc2O1`, the “PLD induction” value is reported as -1.06%.
With `CC1(C)CCC(NC(=O)[C@@H](N)CCC(=O)O)CC1` the “PLD induction” value was -0.692%.
In the case of `CCCCCCOC(=O)c1cccnc1`, the “PLD induction” value is reported as -0.444%.
With `CCCCCCCCCCCCOS(=O)(=O)O` the “PLD induction” value was -0.261%.
With `C=CC(N)CCC(=O)O` (centres undefined) the “PLD induction” value was 1.01%.
In the case of `CNC(=O)C[C@@H](N)C(=O)N[C@@H](C(=O)N[C@@H]1C(=O)N2[C@@H]1SC(C)(C)[C@@H]2C(=O)O)c1ccc(O)cc1`, the “PLD induction” value is reported as -0.107%.
With `CC(=O)OCC(=O)[C@@]1(O)CC[C@H]2[C@@H]3CCC4=CC(=O)CC[C@]4(C)C3=CC[C@@]21C` the “PLD induction” value was -0.152%.
For `CC[C@H](C)C(=O)O[C@H]1CCC=C2C=C[C@H](C)[C@H](CC[C@@H]3C[C@@H](O)CC(=O)O3)[C@H]21`, the “PLD induction” value was -1.65%.
In the case of `CNCC(=O)N[C@@H](CCCN=C(N)N)C(=O)N[C@H](C(=O)N[C@@H](Cc1ccc(O)cc1)C(=O)N[C@H](C(=O)N[C@@H](Cc1cnc[nH]1)C(=O)N1CCC[C@H]1C(=O)N[C@@H](C)C(=O)O)C(C)C)C(C)C`, the “PLD induction” value is reported as 0.0608%.
In the case of `CC(C)[C@H](NC(=O)[C@H](CC(=O)O)NC(=O)[C@H](CCCCN)NC(=O)[C@@H](N)CCCN=C(N)N)C(=O)N[C@@H](Cc1ccc(O)cc1)C(=O)O` (H-RKDVY-OH), the “PLD induction” value is reported as -0.269%.
For `CC1CCCC(C)N1NC(=O)c1ccc(Cl)c(S(N)(=O)=O)c1` (centres undefined), the “PLD induction” value was -1.33% [at 15.5 µM].
